The structures appear in SMILES notation. Where “and” joins values, the source holds several entries; their conditions need not be identical. Identical values can stand only once.

Experiment [1] deals with Calcium/calmodulin-dependent protein kinase type II subunit alpha (Homo sapiens) (UniProt Q9UQM7). As to conditions: at 1 µM.
Experiment [2] deals with Calcium/calmodulin-dependent protein kinase type II subunit delta (Homo sapiens) (UniProt Q13557). The following applies: at 0.1 µM.
Experiment [3] shares this target. The following applies: at 1 µM.
For experiment [4], the target named is T1, Calcium/calmodulin-dependent protein kinase type IV (Homo sapiens) (UniProt Q16566).
T1 sequence (whole entry): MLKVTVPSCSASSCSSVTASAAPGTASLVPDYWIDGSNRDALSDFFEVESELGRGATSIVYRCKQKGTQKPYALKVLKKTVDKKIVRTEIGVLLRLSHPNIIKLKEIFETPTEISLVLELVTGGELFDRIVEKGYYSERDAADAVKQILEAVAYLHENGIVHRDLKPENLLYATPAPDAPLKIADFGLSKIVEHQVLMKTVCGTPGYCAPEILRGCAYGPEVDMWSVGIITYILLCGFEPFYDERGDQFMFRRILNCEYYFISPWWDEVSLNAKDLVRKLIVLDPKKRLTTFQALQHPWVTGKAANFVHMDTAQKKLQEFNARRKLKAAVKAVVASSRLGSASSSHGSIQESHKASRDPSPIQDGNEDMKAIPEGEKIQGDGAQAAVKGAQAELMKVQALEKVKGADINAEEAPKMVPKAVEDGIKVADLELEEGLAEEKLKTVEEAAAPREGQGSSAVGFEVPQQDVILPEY
The following applies: at 0.1 µM.

Experiment [5] has as its target T1, Calcium/calmodulin-dependent protein kinase type IV (Homo sapiens). The following applies: at 1 µM.
In experiment [6] the target is T2, Serine/threonine-protein kinase Chk1 (Homo sapiens) (UniProt O14757).
T2 sequence (whole entry): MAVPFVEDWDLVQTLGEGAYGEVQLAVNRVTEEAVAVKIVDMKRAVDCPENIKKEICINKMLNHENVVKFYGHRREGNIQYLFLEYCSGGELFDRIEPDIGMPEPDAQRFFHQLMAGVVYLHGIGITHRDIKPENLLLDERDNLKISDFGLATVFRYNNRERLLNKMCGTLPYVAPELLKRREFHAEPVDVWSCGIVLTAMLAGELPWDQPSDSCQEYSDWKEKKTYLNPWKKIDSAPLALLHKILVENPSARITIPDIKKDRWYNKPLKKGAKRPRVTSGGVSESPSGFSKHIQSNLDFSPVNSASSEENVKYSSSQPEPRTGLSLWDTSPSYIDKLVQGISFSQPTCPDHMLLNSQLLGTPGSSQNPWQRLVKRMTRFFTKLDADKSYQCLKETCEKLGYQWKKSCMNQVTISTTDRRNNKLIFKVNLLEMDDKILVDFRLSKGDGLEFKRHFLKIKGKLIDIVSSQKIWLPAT
The following applies: at 0.1 µM.

Experiment [7] has as its target T2, Serine/threonine-protein kinase Chk1 (Homo sapiens). The following applies: at 1 µM.
In experiment [8] the target is Serine/threonine-protein kinase Chk2 (Homo sapiens) (UniProt O96017). As to conditions: at 0.1 µM.
Chain of Serine/threonine-protein kinase Chk2 (Homo sapiens) (O96017 whole entry): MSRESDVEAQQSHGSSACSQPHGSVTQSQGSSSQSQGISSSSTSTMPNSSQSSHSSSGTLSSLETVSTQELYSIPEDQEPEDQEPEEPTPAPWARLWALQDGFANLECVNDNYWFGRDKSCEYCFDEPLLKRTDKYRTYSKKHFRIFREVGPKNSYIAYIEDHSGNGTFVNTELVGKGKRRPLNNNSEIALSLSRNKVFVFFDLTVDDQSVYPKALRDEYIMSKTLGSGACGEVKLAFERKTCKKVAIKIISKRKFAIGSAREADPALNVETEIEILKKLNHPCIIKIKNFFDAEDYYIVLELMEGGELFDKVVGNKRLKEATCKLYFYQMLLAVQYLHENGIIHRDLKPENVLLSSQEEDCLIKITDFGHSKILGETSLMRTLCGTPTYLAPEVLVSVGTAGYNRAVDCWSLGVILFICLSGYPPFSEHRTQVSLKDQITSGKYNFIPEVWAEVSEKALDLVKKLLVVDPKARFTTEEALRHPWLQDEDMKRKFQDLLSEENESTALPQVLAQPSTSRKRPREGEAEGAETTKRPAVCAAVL
Experiment [9] has the same target. The following applies: at 1 µM.
In experiment [10] the target is Death-associated protein kinase 1 (Homo sapiens) (UniProt P53355). The following applies: at 0.1 µM.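 Also: reported figure is the mean inhibition of DAPK1.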
Chain of Death-associated protein kinase 1 (Homo sapiens) (P53355 whole entry, looked up): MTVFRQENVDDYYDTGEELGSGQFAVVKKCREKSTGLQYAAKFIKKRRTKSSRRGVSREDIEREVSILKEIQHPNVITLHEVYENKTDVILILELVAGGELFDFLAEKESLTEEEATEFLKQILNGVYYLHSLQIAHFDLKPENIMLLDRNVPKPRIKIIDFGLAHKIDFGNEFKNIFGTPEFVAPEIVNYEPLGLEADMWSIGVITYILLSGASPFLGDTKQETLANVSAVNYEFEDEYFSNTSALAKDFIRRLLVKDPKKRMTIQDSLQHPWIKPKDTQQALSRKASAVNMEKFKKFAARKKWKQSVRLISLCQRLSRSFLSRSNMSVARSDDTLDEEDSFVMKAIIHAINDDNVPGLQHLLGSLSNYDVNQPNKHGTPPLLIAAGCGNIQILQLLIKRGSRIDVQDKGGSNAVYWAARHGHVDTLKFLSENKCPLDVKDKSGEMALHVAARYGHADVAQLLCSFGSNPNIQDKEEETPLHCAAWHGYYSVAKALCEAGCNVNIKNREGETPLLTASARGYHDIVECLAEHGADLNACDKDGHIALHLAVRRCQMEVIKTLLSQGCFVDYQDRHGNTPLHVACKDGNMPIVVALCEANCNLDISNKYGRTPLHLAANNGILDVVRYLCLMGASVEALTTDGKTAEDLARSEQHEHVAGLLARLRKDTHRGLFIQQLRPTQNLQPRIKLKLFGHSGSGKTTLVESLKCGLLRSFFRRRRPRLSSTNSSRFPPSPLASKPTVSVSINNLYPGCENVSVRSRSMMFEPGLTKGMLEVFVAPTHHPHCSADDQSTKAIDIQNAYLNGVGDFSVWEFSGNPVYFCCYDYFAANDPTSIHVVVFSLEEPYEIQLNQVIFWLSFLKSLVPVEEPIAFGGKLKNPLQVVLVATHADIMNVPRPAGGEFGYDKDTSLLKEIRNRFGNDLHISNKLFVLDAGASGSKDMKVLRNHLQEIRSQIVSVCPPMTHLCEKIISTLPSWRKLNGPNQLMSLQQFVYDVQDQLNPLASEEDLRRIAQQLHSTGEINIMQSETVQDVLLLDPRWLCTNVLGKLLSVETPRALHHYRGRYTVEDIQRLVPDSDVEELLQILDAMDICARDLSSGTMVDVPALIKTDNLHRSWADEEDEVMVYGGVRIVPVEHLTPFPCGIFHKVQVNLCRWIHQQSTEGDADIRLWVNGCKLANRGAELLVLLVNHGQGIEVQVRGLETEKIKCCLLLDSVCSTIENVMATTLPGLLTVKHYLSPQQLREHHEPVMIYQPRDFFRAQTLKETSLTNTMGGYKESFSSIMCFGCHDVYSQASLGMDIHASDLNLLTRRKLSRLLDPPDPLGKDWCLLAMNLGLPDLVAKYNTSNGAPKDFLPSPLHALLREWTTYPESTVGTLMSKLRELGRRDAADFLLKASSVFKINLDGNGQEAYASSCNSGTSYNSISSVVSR

Chain of Calcium/calmodulin-dependent protein kinase type II subunit alpha (Homo sapiens) (Q9UQM7 whole entry): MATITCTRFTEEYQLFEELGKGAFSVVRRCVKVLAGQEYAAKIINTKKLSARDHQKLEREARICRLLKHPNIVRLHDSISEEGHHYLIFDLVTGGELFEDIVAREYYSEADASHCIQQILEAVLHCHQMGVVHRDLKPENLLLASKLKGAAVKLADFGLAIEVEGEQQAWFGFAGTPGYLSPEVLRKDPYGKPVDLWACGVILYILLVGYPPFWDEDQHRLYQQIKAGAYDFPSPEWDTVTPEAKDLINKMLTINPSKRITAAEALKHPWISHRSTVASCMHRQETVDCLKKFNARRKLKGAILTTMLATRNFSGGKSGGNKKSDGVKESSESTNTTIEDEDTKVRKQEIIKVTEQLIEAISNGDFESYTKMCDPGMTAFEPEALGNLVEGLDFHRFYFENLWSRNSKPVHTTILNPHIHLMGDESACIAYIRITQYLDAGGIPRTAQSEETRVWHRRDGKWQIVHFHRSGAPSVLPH
Chain of Calcium/calmodulin-dependent protein kinase type II subunit delta (Homo sapiens) (Q13557 whole entry): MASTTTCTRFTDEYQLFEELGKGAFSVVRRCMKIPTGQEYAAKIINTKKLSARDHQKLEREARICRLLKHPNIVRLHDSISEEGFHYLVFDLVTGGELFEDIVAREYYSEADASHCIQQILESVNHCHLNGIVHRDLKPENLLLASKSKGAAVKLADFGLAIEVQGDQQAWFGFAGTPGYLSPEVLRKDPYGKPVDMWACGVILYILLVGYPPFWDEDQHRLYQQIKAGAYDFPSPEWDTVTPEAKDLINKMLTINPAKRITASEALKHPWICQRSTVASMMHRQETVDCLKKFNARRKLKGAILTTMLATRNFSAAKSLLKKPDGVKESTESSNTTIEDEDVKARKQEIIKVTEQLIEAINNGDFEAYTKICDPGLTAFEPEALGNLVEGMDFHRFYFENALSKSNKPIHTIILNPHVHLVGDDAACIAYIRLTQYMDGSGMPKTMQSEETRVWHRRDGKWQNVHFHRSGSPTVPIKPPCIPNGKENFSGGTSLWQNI

As a reminder, the inhibition is the relative decrease from the control value, in per cent. Turning to `Nc1nonc1-c1nc2cnccc2n1C1CC1`, the inhibition is 5.07% and 5.46% in [1]; 3.94% and 2.63% in experiment [2]; 7.79% and 4% in experiment [3]; -0.5% and 1.35% in experiment [4]; 0.32% and 1.21% in experiment [5]; 3.32% and 0.59% in experiment [6]. Also, the inhibition in experiment [7] is 14.4% and 10.5%; in experiment [8] it was 2.75% and 1.53%; in experiment [9], 6.34% and 2.63%; in experiment [10], 2.98% and -0.26%.

As for `Nc1ncnc2occ(-c3ccc(NC(=O)Nc4cc(C(F)(F)F)ccc4F)cc3)c12`, the inhibition in [1] was 3.84% and -2.75%; in experiment [2] it was 3.01% and -3.72%; in experiment [3], 4.94% and 0.29%; in experiment [4], 0.92% and -1.47%; in experiment [5], 6.17% and 0.48%; in [6], 3.39% and 0.89%. The inhibition in experiment [7] was 3.36% and 1.22%; in [8] it was 0.48% and -3.48%; in experiment [9] it was 2.69% and -1.74%; in experiment [10], 3.18% and 0.64%.

As for `Cc1cc(O)cc(C)c1/C=C/c1cncc(C(=O)OC(C)(C)C)c1`, the inhibition amounted to 3.26% in experiment [1]; 2.39% in experiment [2]; 5.41% in experiment [3]; 0.08% in experiment [4]; 1.35% in experiment [5]; 2.4% in experiment [6]. In addition, the inhibition turned out to be 3.47% in [7], 0.86% in experiment [8], 2.31% in [9] and 1.5% in experiment [10].

In the case of `CCCNc1cccc(-n2ncc3c(N/N=C/c4ccncc4)ncnc32)c1`, the inhibition is 3.36% in experiment [1]; 1.11% in [2]; 1.17% in [3]; -2.8% in experiment [4]; -3.1% in [5]; -4.03% in experiment [6]. Further, the inhibition in [7] is -5.65%; in [8], -4.06%; in experiment [9] it was 0.34%; in [10], -6.43%.

On to `NS(=O)(=O)c1cccc(N/C=C2\C(=O)Nc3ccccc32)c1`, for which the inhibition in [1] turned out to be 8.27%; in experiment [2], 5.11%; in [3] it was 16.3%; in experiment [4] it was 1.25%; in [5], 2.86%; in [6] it was 9.31%. Moreover, the inhibition was 14.3% in experiment [7], 10.6% in experiment [8], 32.8% in [9] and 10.6% in experiment [10].

`OCCCNc1nccc(-c2c(-c3ccc(F)cc3)nn3cc(C(F)(F)F)ccc23)n1`: the inhibition is 3.74% in experiment [1]; 2.44% in experiment [2]; 6.94% in experiment [3]; 0.82% in experiment [4]; 1.44% in experiment [5]; -0.5% in [6]. Also, the inhibition is -1.18% in experiment [7], 2.3% in experiment [8], 2.83% in experiment [9] and -0.68% in experiment [10].

Regarding `COc1ccc(Nc2ncc(-c3ccccc3)o2)cc1OC`, the inhibition in experiment [1] is 4.71%; in experiment [2], 0.93%; in experiment [3], 8.26%; in experiment [4] it was -0.62%; in experiment [5], 1.46%; in [6] it was -0.04%. Further, the inhibition was 50.5% in experiment [7], -0.14% in experiment [8], 2.24% in experiment [9] and 1.44% in experiment [10].

Regarding `NC(=O)c1ccc2c(-c3ccnc(NCCCO)n3)c(-c3ccc(F)cc3)nn2c1`, the inhibition stood at 3.63% in [1]; 4.46% in [2]; 3.95% in experiment [3]; 0.65% in experiment [4]; 0.03% in experiment [5]; 8.23% in [6]. Also, the inhibition worked out at 7.94% in experiment [7], 10.1% in [8], 10.6% in [9] and 11.7% in experiment [10].

For the compound `Nc1nccc(-c2c(-c3ccc(F)cc3)ncn2C2CCNCC2)n1`, the inhibition in experiment [1] is -5.1% and -1.06%; in [2], -3.9% and -0.18%; in experiment [3], 1.49% and 0.43%; in experiment [4], 0% and 0.8%; in experiment [5], -2.13% and 0%; in experiment [6], -2.55% and 0.68%. For the same compound, the inhibition in experiment [7] was -3.32% and -2.24%; in [8], -2.81% and -0.53%; in experiment [9], -2.65% and -0.65%; in experiment [10] it was -2.18% and -0.72%.

In the case of `CCN1CCC(C(=O)Nc2n[nH]c3nnc(-c4cccc(F)c4F)cc23)CC1`, the inhibition in experiment [1] is -1.33%; in experiment [2] it was -0.8%; in [3], -0.61%; in [4] it was 0.3%; in [5], -1.03%; in [6] it was -2.25%. For the same compound, the inhibition in experiment [7] is 0.59%; in experiment [8], -0.57%; in [9] it was 0.65%; in experiment [10] it was -0.72%.

Turning to `Cc1nnc(-c2cccc(-c3ccc(C(=O)NCC4CC4)cc3)c2)o1`, the inhibition in experiment [1] is 3.99%; in experiment [2], 3.26%; in experiment [3], 6.04%; in [4], -2.72%; in [5], -2.97%; in experiment [6], 4.9%. Further, the inhibition in experiment [7] worked out at 5.14%; in [8], 3.86%; in experiment [9], 4.86%; in [10] it was 5.32%.

Take `CNC(=O)c1cncc(/C=C/c2ccccc2C)c1`: the inhibition is 3.24% in [1]; 2.3% in [2]; 3.14% in experiment [3]; -1.31% in experiment [4]; -2.38% in [5]; 5.89% in experiment [6]. Also, the inhibition in experiment [7] turned out to be 5.73%; in experiment [8], 2.11%; in [9] it was 3.83%; in experiment [10] it was 6.54%.

Consider `FC(F)(F)CNc1nccc(-c2cnn3ncccc23)n1`, for which the inhibition in [1] was -1.03%; in experiment [2] it was 2.87%; in experiment [3] it was 1.95%; in experiment [4], -0.09%; in experiment [5], -1.75%; in experiment [6], 0.28%. Also, the inhibition in experiment [7] was determined as 2.9%; in experiment [8], 1.64%; in experiment [9], 0.78%; in experiment [10], 3.66%.

Turning to `CCS(=O)(=O)c1ccc(OC)c(Nc2ncc(-c3cccc(F)c3)o2)c1`, the inhibition in experiment [1] was 5.43%; in [2], 4.73%; in experiment [3] it was 10.6%; in experiment [4], -0.92%; in experiment [5] it was 1.07%; in experiment [6], 3.94%. For the same compound, the inhibition in experiment [7] stood at 12.9%; in experiment [8], 2.75%; in experiment [9] it was 4.65%; in experiment [10] it was 7.21%.

Turning to `CC(C)c1ccc(-c2cc(-c3c[nH]nc3-c3ccccn3)ccn2)cc1`, the inhibition is -0.49% in experiment [1]; -0.8% in experiment [2]; 1.63% in experiment [3]; 0.73% in experiment [4]; 1.62% in [5]; -0.13% in [6]. For the same compound, the inhibition in experiment [7] worked out at 1.92%; in experiment [8], 0.27%; in [9], 0.77%; in [10], 0.1%.
